Data taken from ChEMBL document CHEMBL3433997, “St. Jude Leishmania screening dataset” (2016).

What was measured:
Format in all cases: functional
[1] = biological target: Solute carrier family 2, facilitated glucose transporter member 1 (Homo sapiens) (UniProt P11166); assay: ST_JUDE_LEISH: Cytotoxicity at 2uM final concentration against transgenic Leishmania Mexicana promastigotes LmGLUT1 that are glucose transport deficient and complemented with the human glucose transporter GLUT1. Activity is measured by DNA content using SYBR green in vitro
Chain of Solute carrier family 2, facilitated glucose transporter member 1 (Homo sapiens) (P11166 whole entry): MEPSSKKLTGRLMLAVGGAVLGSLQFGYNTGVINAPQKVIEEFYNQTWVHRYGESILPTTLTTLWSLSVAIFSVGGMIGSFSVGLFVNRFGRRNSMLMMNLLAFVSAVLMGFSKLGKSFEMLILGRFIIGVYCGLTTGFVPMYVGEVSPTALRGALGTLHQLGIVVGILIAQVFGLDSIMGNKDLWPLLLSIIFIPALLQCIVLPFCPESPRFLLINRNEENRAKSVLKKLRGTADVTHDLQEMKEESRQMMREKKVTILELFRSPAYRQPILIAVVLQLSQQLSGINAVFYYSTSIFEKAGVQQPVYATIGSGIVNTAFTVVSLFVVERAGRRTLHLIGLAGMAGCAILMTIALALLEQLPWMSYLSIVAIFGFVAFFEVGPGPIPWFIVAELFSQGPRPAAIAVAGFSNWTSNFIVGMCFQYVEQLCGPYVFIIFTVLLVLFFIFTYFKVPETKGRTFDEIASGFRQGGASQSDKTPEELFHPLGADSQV

[2] = biological target: Hexose transporter 1 (Plasmodium falciparum) (UniProt O97467); assay: ST_JUDE_LEISH: Cytotoxicity at 2uM final concentration against transgenic Leishmania Mexicana promastigotes LmPfHT that are glucose transport deficient and complemented with the Plasmodium falciparum hexose transporter. Activity is measured by DNA content using SYBR green in vitro
[3] = biological target: Glucose transporter (Leishmania mexicana) (UniProt O61059); assay: ST_JUDE_LEISH: Cytotoxicity at 2uM final concentration against transgenic Leishmania Mexicana promastigotes LmGT2 that are glucose transport deficient and complemented with the L. Mexicana glucose transporter 2. Activity is measured by DNA content using SYBR green in vitro

Row | SMILES | inhibition [1] [%] | inhibition [2] [%] | inhibition [3] [%]
1 | CC(=O)Nc1ccc(C(=O)Nc2cccc(-c3ccc(-c4nc5cc(C(F)(F)F)ccc5[nH]4)cc3)c2)cn1 | 2.59 | -0.8 | 3.05
2 | Clc1cccc(-c2nc(Nc3ccnc(-c4ccc(CN5CCOCC5)cc4)c3)c3ccccc3n2)c1 | 4.42 | 3.91 | 3.58
3 | CN1CC(c2ccccc2)c2cc(O)c(CN3CCCCC3)cc2CC1Cc1ccccc1 (stereo unspecified) | 9.54 | 7.19 | 6.78
4 | O=C(C1CCN(C(c2ccccc2)c2ccc(Cl)c(Cl)c2)CC1)N1CC=CC1 (stereo unspecified) | 0.54 | 3.99 | -0.23
5 | COc1ccc(Nc2nccc(-c3cccc(NC(=O)c4cc5cc(F)ccc5[nH]4)c3)n2)cc1 | 3.61 | 0.11 | -1.2
6 | COc1cc(-c2nc(-c3ccncc3)c(-c3ccc4c(c3)CCC4=NO)[nH]2)ccc1OCCN1CCCCC1 | -5.14 | 1.57 | 2.76
7 | N#Cc1ccc(-c2ccc(C(=O)NCCCCN3CCC(c4cc(Br)c5c(c4O)CCCC5)CC3)cc2)cc1 | 0.25 | 0.94 | -0.42
8 | Cc1cc(N(C)C2CCN(C)C2)nc(Nc2ccc(Cl)cc2)n1 (stereo unspecified) | 7.55 | 8.61 | 4.14
9 | Cc1cccc2nc(-c3cccc(-c4ccc(NC(=O)NCc5ccccc5)cc4)c3)[nH]c12 | 1.51 | 2.74 | 1.31
10 | CC(C)NCC(=O)Nc1cccc(C(=O)Nc2cccc(C(F)(F)F)c2)c1 | 4.13 | 2.76 | -1.8
11 | Cc1nc(-c2cccc3c(NC(=O)Nc4ccc5nccc(N6CCN(C)CC6)c5c4)cccc23)no1 | 4.28 | 4.25 | 6.65
12 | COc1ccc(NC(=O)Nc2ccc(-c3ccc(-c4nc5cccc(C)c5[nH]4)s3)cc2)cc1 | 4.04 | 4.64 | 3.71
